A short description of assay [1]: qHTS assay to identify small molecule agonists of the RXR signaling pathway - cell viability counter screen (AID 1159529). Further: nearly all actives have a fitted effect of over 50% in size. Further: potency means the concentration at half of the fitted maximal effect.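 On activity change, negative = cytotoxicity: HEK 293T cells carrying an RXR-alpha UAS beta-lactamase reporter; series mostly up to about 77 µM.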 In short, it runs like this:
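Steps: seed RXR-alpha-UAS-bla HEK 293T cells in assay medium containing 2% charcoal-stripped FBS; incubate 5 hr; add compounds in DMSO; incubate 16 hr at 37 C; after the bla read, add CellTiter-Glo and read luminescence at 30 min.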
For orientation: qHTS replaces the single test concentration by a dilution series.

The nature of assay [2]: qHTS assay to identify small molecule antagonists of the retinoid acid receptor (RAR) signaling pathway - cell viability counter screen (AID 1159551). Further: nearly all actives have a fitted effect of over 35% in size. In short, it runs like this:
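In this counter screen, the RARE-luciferase line C3RL4 was exposed for 6 h at 37 C and 5% CO2 to compounds with retinol at 1 uM final. Cellular ATP, read by luminescence, served as the viability measure.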

A short description of assay [3]: qHTS assay to identify small molecule antagonists of the retinoic acid receptor (RAR) signaling pathway (AID 1159552; further: nearly all actives have a fitted effect of over 50% in size). In short, it runs like this: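 Retinol at 1 uM final stimulated RARE-luciferase expression in C3RL4 cells exposed to test compounds for 6 hr at 37 C. Reduced luminescence, read 30 min after detection reagent, indicated pathway antagonism.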
Assay [4] is described as follows: qHTS assay to identify small molecule antagonists of the estrogen related receptor (ERR) signaling pathway from Tox21 library - cell viability counter screen (AID 1224834). Further: nearly all actives have a fitted effect of over 30% in size. In short, it runs like this:
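Counter screen run in ERR cells (2,000 cells/well): cells pre-incubated 6 h, then treated with compounds for 17.5 h at 37 C. Fluorescence was read 30 min after CellTiter-Fluor addition.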

The target of assay [5] is Luciferin 4-monooxygenase (Photinus pyralis) (UniProt P08659). In words: qHTS assay to identify small molecule inhibitors of firefly luciferase (AID 1224835). Further: series mostly up to about 120 µM; nearly all actives have a fitted effect of over 25% in size. The essentials: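 Quantitative HTS format; KM concentrations of both substrates. Purified P. pyralis FLuc activity quantified from luminescence images.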
Sequence of Luciferin 4-monooxygenase (Photinus pyralis) (P08659 whole entry, looked up): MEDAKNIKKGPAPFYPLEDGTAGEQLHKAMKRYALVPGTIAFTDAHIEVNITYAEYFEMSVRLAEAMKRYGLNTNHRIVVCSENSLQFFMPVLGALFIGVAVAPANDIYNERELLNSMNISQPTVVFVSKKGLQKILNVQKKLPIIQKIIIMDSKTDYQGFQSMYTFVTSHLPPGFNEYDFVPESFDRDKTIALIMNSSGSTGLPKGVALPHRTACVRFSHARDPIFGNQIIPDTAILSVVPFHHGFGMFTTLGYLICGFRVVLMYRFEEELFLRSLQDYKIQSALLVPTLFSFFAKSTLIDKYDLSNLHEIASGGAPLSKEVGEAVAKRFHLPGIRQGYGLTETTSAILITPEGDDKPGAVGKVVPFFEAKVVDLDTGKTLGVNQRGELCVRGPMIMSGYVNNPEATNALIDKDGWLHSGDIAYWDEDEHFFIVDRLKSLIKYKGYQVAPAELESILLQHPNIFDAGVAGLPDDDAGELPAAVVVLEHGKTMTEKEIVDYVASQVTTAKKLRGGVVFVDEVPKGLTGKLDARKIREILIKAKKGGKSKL
Assay [6] can be described thus: qHTS assay to identify small molecule agonists of the constitutive androstane receptor (CAR) signaling pathway - cell viability counter screen (AID 1224836). Further: series mostly up to about 92 µM; nearly all actives have a fitted effect of over 45% in size. In short, it runs like this:
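Cells were seeded and incubated 4 hrs. Compounds were added across 15 concentrations together with PK11195 at 0.75 uM final. Plates were incubated 23 hrs at 37 C. CellTiter-Fluor was added and fluorescence measured.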

Assay [7] deals with Nuclear receptor subfamily 1 group I member 3 (Homo sapiens) (UniProt Q14994). Description: qHTS assay to identify small molecule agonists of the constitutive androstane receptor (CAR) signaling pathway (AID 1224839). Further: series mostly up to about 92 µM; nearly all actives have a fitted effect of over 15% in size. The essentials: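 Cells were plated and incubated 4 hrs, then dosed with compounds at 15 concentrations. PK11195 was added to 0.75 uM final. After 24 hrs at 37 C, luciferase luminescence was measured.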
Sequence of Nuclear receptor subfamily 1 group I member 3 (Homo sapiens) (Q14994 whole entry, looked up): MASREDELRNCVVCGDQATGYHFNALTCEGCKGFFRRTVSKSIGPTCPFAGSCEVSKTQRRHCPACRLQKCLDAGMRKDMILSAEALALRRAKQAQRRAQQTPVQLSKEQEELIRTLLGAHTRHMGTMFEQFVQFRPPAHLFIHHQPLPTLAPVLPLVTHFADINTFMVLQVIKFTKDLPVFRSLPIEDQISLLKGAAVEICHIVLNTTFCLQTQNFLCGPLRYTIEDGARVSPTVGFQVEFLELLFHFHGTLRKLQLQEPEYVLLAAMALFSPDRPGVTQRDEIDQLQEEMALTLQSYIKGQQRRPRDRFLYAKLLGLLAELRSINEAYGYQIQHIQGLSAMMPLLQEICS

Assay [8] is described as follows: qHTS assay to identify small molecule antagonists of the estrogen related receptor signaling pathway with the pleiotropic PPARgamma coactivator (PGC) from Tox21 10K library - cell viability counter screen (AID 1224840; active means well fitted cell-killing curve with a large enough effect in the repeat runs, not every such curve was filed as active; further: nearly all actives have a fitted effect of over 40% in size). The essentials:
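Readout: fluorescence intensity from CellTiter-Fluor after 30 min at 37 C/5% CO2. Preceded by 17.5 h treatment of PGC/ERR cells with DMSO-dissolved compounds, added 6 h post-seeding.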

Assay [9] addresses Thyrotropin receptor (Homo sapiens) (UniProt P16473). In words: qHTS assay to identify small molecule agonists of the thyroid stimulating hormone receptor (TSHR) signaling pathway (AID 1224843; calls by dose curve; further: nearly all actives have a fitted effect of over 45% in size). In short, it runs like this:
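Using 15 concentrations per compound in triplicate, cAMP production was monitored in TSHR-HEK293 cells after 30 min compound incubation at RT; HTRF reagents followed, with fluorescence intensity recorded after 1 h.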

Assay [10] is described as follows: qHTS assay to identify small molecule antagonists of the constitutive androstane receptor (CAR) signaling pathway - cell viability counter screen (AID 1224837). Further: series mostly up to about 92 µM; nearly all actives have a fitted effect of over 45% in size. In short, it runs like this:
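CITCO at 50 nM final was added alongside compounds (15 concentrations) to double-stable hCAR/CYP2B6-2.2kb HepG2 cells. Following 23 hr at 37 C, cell viability was quantified by CellTiter-Fluor fluorescence intensity.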

Assay [11] has as its target Nuclear receptor subfamily 1 group I member 3 (Homo sapiens) (UniProt Q14994). In words: qHTS assay to identify small molecule antagonists of the constitutive androstane receptor (CAR) signaling pathway (AID 1224838). Further: nearly all actives have a fitted effect of over 40% in size. In short, it runs like this:
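Inhibition of CITCO-driven (50 nM final) CYP2B6 reporter expression is measured in HepG2 cells stably carrying hCAR. Fifteen compound concentrations are applied for 24 h at 37 C, followed by luciferase luminescence.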

A short description of assay [12]: qHTS assay to identify small molecule antagonists of the estrogen related receptor signaling pathway with the pleiotropic PPARgamma coactivator (PGC) from Tox21 10K library (AID 1224841; call rule not given here; further: actives are mostly falling curves and most rising ones were filed inactive; nearly all actives have a fitted effect of over 50% in size; further: potency means the concentration at half of the fitted maximal effect; on activity, negative = inhibition: series mostly up to about 92 µM). The essentials: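 One-Glo luminescence, measured after half an hour at room temperature, quantified reporter output of PGC/ERR cells. These had been plated at 2,000 per well, incubated 6 h, dosed with compounds in DMSO, then kept 18 h at 37 C.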

Assay [13] is described as follows: qHTS assay to identify small molecule agonists of the estrogen related receptor signaling pathway with the pleiotropic PPARgamma coactivator (PGC) from Tox21 10K library (AID 1224842). Further: nearly all actives have a fitted effect of over 15% in size. The essentials:
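PGC/ERR reporter cells (NTP line) were seeded 2,000 per well, rested 6 h at 37 C/5% CO2, then pin-dosed with compounds in DMSO for 18 h at 37 C; luciferase read by One-Glo luminescence after 30 min at room temperature.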

A short description of assay [14]: qHTS assay to identify small molecule agonists of the retinoic acid receptor (RAR) signaling pathway (AID 1159553). In short, it runs like this:
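In this cell-based screen, 1,000 C3RL4 cells per well were cultured overnight, dosed with test chemicals in DMSO for 6 hr, and assessed for RARE luciferase luminescence.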

Molecules are shown by their SMILES. Inconclusive results are not listed. Values without a mark were called inactive. The source made the active and inactive calls. Unless noted, the call rests on the fitted dose curve; in most records, active means well fitted curve in the direction sought with a large enough effect in the repeat runs; inconclusive means weak or mixed curves; inactive means no such curve, though single readings can be large; an effect the other way counts as inactive or inconclusive.
On the % scale 0 is the no-effect control and ±100 the full control effect.

Sequence of Thyrotropin receptor (Homo sapiens) (P16473 whole entry, looked up): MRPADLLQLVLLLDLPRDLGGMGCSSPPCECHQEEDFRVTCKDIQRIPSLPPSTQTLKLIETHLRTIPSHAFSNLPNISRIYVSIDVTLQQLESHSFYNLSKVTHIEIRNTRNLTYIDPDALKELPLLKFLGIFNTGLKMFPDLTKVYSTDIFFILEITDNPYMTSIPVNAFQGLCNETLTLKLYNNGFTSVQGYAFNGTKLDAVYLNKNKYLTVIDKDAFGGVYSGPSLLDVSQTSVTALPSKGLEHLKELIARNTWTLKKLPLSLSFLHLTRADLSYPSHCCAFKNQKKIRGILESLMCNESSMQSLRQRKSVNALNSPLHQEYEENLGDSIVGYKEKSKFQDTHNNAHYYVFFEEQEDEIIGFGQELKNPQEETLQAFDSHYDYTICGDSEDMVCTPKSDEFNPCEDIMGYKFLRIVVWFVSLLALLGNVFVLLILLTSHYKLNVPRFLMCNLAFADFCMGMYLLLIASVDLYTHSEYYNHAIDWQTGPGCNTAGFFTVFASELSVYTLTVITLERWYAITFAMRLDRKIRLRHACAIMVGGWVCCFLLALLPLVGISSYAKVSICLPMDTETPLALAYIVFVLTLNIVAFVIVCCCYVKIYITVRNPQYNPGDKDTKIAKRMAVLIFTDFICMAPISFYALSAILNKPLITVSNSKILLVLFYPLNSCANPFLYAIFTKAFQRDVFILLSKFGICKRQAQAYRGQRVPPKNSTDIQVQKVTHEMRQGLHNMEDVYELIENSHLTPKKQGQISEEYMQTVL

Take `CCCC(=O)OCC`: the Potency result in assay [1], in [2], in [3], in assay [4], in assay [5] and in [6] was “inactive” each time. The Potency entry in assay [7], in [8] and in assay [9] was “inactive” in each case.

As to `Nc1nc(CC(=O)O)cs1`, the results for the Potency in assay [1] and in [12] were 21.9 µM (active) and 48.7 µM (active), respectively. The Potency result in assay [2], in assay [3], in assay [5], in assay [6], in assay [10] and in [11] was “inactive” each time. The Potency result in assay [7], in [8], in [13] and in assay [9] was “inactive” in each case.

Regarding `CC(=O)O[C@@H]1C(=O)O[C@@H]2[C@H]1OC(=O)[C@@H]2OC(C)=O`, the Potency entry in assay [1], in [2], in [3], in assay [14], in assay [4] and in assay [6] was “inactive” in each case. Further, the Potency entry in assay [8] is “inactive”.

Regarding `NC[C@H]1O[C@H](O[C@H]2[C@H](O)[C@@H](O[C@H]3O[C@H](CO)[C@@H](O)[C@H](N)[C@H]3O)[C@H](N)C[C@@H]2N)[C@H](O)[C@@H](O)[C@@H]1O`, the results for the activity change, negative = cytotoxicity in assay [1], in assay [2] and in assay [10] were -2.14% [at 6.97 µM], -0.107% [at 8.39 µM] and 2.42% [at 8.39 µM], respectively. In assay [3], the activity, negative = inhibition was 7.6% [at 8.39 µM]. Further, the results for the viability change, negative = cytotoxic in [4] and in assay [8] were -5.48% [at 8.39 µM] and 5.71% [at 8.39 µM], respectively. Moreover, in assay [5], the activity change, negative = inhibition was 8.02% [at 10.5 µM]. In addition, the values for the activation in assay [13] and in assay [9] were 1.17% [at 8.39 µM] and -0.345% [at 8.39 µM], respectively.

Turning to `O=C(Nc1ccccc1)OCC(CN1CCCCC1)OC(=O)Nc1ccccc1` (stereo not given), the Potency result in assay [1], in assay [2], in [3], in assay [14], in [4] and in [11] was “inactive” throughout. In addition, the Potency entry in assay [7] and in [8] was “inactive” in each case.

With `CC/C(=C\C(=N/O)C(N)=O)C(C)[N+](=O)[O-]` (stereo not given), the Potency result in assay [1], in assay [2], in [3], in [4], in assay [5] and in [10] was “inactive” in each case. In addition, the Potency result in assay [7], in assay [8], in assay [12], in assay [13] and in [9] was “inactive” throughout.

Take `CCOc1ccc2[nH]cc(C(=O)NCc3ccccc3)c(=O)c2n1`: the Potency entry in [1], in assay [2], in assay [3], in assay [14], in assay [10] and in assay [11] was “inactive” in each case. Moreover, the Potency result in assay [8] and in [13] was “inactive” in each case.

On to `CC(=O)NCCCS(=O)(=O)O`, for which the Potency entry in assay [1], in assay [2], in [3], in assay [4], in assay [5] and in [6] was “inactive” in each case. Also, the Potency result in [10], in assay [7], in assay [8] and in assay [9] was “inactive” throughout.

Take `C=C(C)C(=O)OCCOc1ccccc1`: the Potency entry in [1], in [2], in [3], in [4], in assay [6] and in assay [10] was “inactive” throughout. The Potency result in assay [11], in [7], in assay [8], in [12] and in [13] was “inactive” throughout.

These data come from PubChem BioAssay (Tox21).
